We go through 3 molecules from PubChem BioAssay.

SMILES strings stand for the structures. Several values for one entry are separate records, joined by “and”; a condition that tells them apart may be missing. Equal values may be shown once. Activity calls are given as the source filed them. Rule as the data show it: active = inhibition above about 80%; inactive = the rest.

As usually defined, the inhibition is the change of the read-out against control, counted positive when it falls.
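Also: cells exposed for 96 hours before readout.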

One test is described as follows: ICB984 medulloblastoma cell growth inhibition, synergistic combos for chromothripsis tumors, cisplatin or BGB combos (AID 1671451).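 Also: 0% = vehicle DMSO and 100% = killing by high DMSO.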 The settings on record: ICB984 medulloblastoma cells, drug combinations, cisplatin combo, at 5 µM, stronger effect = higher value.
For the molecule `COc1c(N2CC3CCCNC3C2)c(F)cc2c(=O)c(C(=O)O)cn(C3CC3)c12` (centres undefined), the inhibition is -29.8% and -8.73%.

For `Cc1ccc(NC(=O)CCCCCC(=O)Nc2ccccc2N)cc1`, the inhibition was -6.29%.

Regarding `Nc1ccccc1NC(=O)CCCCCCC(=O)Nc1ccccc1`, the inhibition is -18.3% and -14.7%.

Staying with this test, now noted: ICB984 medulloblastoma cells, drug combinations, measured here: 5 uM single agent, at 5 µM, stronger effect = higher value.
`COc1c(N2CC3CCCNC3C2)c(F)cc2c(=O)c(C(=O)O)cn(C3CC3)c12` (centres undefined): the inhibition was -4.57% and 0.836%.

With `Cc1ccc(NC(=O)CCCCCC(=O)Nc2ccccc2N)cc1`, the inhibition was -12.7%.

For `Nc1ccccc1NC(=O)CCCCCCC(=O)Nc1ccccc1`, the inhibition is -14.3% and -5.49%.

Another test in a line: LFS_MB_1R medulloblastoma cell growth inhibition, synergistic combos for chromothripsis tumors, cisplatin or BGB combos (AID 1671452). The settings on record: LFS_MB_1R medulloblastoma cells, at 0.5 µM, stronger effect = higher value.
As to `COc1c(N2CC3CCCNC3C2)c(F)cc2c(=O)c(C(=O)O)cn(C3CC3)c12` (centres undefined), the inhibition is -18.3% (inactive) and -14.3% (inactive).

For `Cc1ccc(NC(=O)CCCCCC(=O)Nc2ccccc2N)cc1`, the inhibition is -31.8% (inactive).

Turning to `Nc1ccccc1NC(=O)CCCCCCC(=O)Nc1ccccc1`, the inhibition was -20.2% (inactive) and -14.9% (inactive).
